# This is a sample that favours compounds with a hit; in the whole collection about 5.2% have one here.
# EphB4 ephrin blk = EphB4-ephrin-B2 interaction antagonists, primary screen, biochemical, TNYL-RAW peptide probe, fluorescence polarization. 97,000 compounds, 0.15% hits. EphB4 LBD / TNYL-RAW-Alexa532 peptide. inhibition, % at 7 µM. AID 720, 2007;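 active means inhibition above the screen-wide mean inhibition plus 3 SD, cut at about 15% in these data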;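 further: 0% = DMSO wells and 100% = excess unlabeled TNYL-RAW peptide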
# Target sequence (P54760 whole entry, looked up, the tested form may be a part): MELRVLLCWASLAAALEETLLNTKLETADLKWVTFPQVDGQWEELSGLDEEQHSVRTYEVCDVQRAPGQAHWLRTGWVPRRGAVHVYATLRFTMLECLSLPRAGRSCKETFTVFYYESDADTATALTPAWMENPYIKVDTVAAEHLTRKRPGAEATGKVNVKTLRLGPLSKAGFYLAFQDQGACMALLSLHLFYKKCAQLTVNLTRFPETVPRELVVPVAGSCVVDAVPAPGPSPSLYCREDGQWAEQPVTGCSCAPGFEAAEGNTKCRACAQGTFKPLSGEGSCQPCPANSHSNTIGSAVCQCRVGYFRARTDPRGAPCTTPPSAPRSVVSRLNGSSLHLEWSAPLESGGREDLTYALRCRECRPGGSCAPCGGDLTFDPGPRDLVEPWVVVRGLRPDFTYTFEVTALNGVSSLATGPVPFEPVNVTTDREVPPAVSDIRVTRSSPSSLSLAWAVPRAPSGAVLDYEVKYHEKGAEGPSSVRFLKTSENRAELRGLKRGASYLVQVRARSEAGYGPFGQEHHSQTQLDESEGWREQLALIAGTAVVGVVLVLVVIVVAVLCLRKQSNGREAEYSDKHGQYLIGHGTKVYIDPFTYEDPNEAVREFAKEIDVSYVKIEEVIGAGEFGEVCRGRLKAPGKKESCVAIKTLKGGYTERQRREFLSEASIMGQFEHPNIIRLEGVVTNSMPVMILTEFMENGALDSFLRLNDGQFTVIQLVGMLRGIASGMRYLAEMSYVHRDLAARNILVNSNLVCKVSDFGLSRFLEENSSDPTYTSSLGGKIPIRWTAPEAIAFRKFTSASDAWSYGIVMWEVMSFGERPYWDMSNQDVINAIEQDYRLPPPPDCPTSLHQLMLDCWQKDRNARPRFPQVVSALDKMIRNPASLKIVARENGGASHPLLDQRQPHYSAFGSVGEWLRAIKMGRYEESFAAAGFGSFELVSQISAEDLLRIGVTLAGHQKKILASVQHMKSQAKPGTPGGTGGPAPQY
# PostGolgi ctrl = growth inhibition of yeast control strain, primary screen, counter-screen for post-Golgi transport modulator project; efflux-deficient yeast background strain, growth absorbance A615, 16 h; inhibition, % at 10 µM; 98,000 compounds, 5% hits; AID 738, 2007
# PostGolgi yeast = phenotypic screen on post-Golgi transport, primary screen | post-Golgi transport phenotypic cell assay | inhibition, % at 10 µM | 98,000 compounds, 0.9% hits;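 further: yeast cells grown in 1536-well plates; yeast grown about 18 h at 30C before absorbance read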
# Calb biofilm kill = clotrimazole potentiators killing Candida biofilms, primary screen, with clotrimazole, Alamar Blue; inhibition, % at 6 µM; C. albicans biofilm + clotrimazole; AID 834, 2007; 85,000 compounds, 0.14% hits;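 active means inhibition above 20%; inactive means inhibition below 20%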;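 further: preformed 24 hr biofilms exposed to compound for 48 hr; 0% = biofilm without compound and 100% = blank killed by clotrimazole plus chlorhexidine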
# Numbers without * were called inactive; . = no result given. Unless noted, no stated cut-off is given here; in the data, active means inhibition above about 30%; inactive means the rest.
SMILES,EphB4 ephrin blk,PostGolgi ctrl,PostGolgi yeast,Calb biofilm kill
COc1ccc(-c2onc(C)c2-c2ccccc2)c(O)c1,-1.7,18.3,1.5,8.1
COC(=O)c1cccc(C(=O)Nc2ccc(F)cc2)n1,9.6,31.6*,-14.1,-2.4
Brc1ccccc1Cn1c(-c2cncs2)nc2ccccc21,-10.0,62.6*,8.3,8.4
O=C(CN1C(=O)C2C3C=CC(C3)C2C1=O)N1CC(=O)N(CCc2ccccc2)C(=O)C1 (stereo not drawn),-2.5,5.6,17.3,2.6
Cc1nc(SC2CCOC2=O)c2c(C)c(C)sc2n1 (stereo not drawn),7.9,35.7*,8.9,.
CCCC1(CCC)NC(=O)N(CC(=O)Nc2ccccc2OC)C1=O,-6.8,11.6,2.2,4.4
c1ccc(N2CCN(c3nc4ccccc4n4nnnc34)CC2)cc1,.,15.1,-0.2,5.3
COC(Cc1nnc(SC)n1-c1ccccc1)OC,-0.1,0.1,-23.6,.
COc1ccc(-n2ccnc2SCC(=O)Nc2ccccc2)cc1,1.0,36.8*,5.7,3.0
O=C1CC(N2CCN(c3ccc(Cl)c(Cl)c3)CC2)C(=O)N1 (stereo not drawn),6.1,-4.6,52.3*,-3.6
CCOCC(=O)Nc1nc2c(s1)C(=O)CC(C)(C)C2,-4.9,-3.9,-1.9,4.1
COc1ccc2oc(=O)c(C(C)=O)cc2c1,5.8,-0.6,8.8,3.0
Cc1sc(NC(=O)C2CCCCC2C(=O)O)c(C(N)=O)c1-c1ccccc1 (stereo not drawn),-6.2,-1.1,1.6,.
O=C(Nc1ccccc1)OCc1ccccn1,-7.8,0.6,-1.0,2.1
CCOc1ccc(C(=O)Nc2ccccc2N2CCCC2)cc1,4.8,7.7,8.9,6.2
Cc1cc(S(=O)(=O)N2CCN(c3c(C)cccc3C)CC2)ccc1F,-6.4,14.1,5.9,0.6
CC1(CC(=O)N/N=C/c2ccc(OCc3ccc(Cl)cc3Cl)cc2)OCCCO1,-5.6,42.4*,1.0,.
Cn1c(Oc2ccccc2NCc2cccc(Br)c2)cc(=O)n(C)c1=O,-3.9,37.9*,3.8,5.4
O=C(Cn1c(C(=O)NCc2ccco2)cc2sccc21)c1ccccc1,8.8,44.0*,-3.8,5.4
CCn1c(SCC(=O)N2c3ccccc3Sc3ccccc32)nnc1-c1ccco1,-0.6,11.4,-5.4,-2.8
COc1cc(C)c(Cl)c(C)c1S(=O)(=O)NCc1ccc2c(c1)OCO2,2.1,6.3,-7.1,-5.0
O=C(/C=C/c1cccs1)Nc1nc(-c2ccccc2)cs1,-0.1,33.0*,-2.7,.
Clc1ccc(OCc2nnc(SCc3nnc(-c4ccccc4)o3)o2)c(Cl)c1,-12.9,41.3*,5.0,0.3
CC1CC(NC(=O)C2(C)CC2(Cl)Cl)CC(C)(C)C1 (stereo not drawn),4.3,9.0,-0.3,.
Cc1ccc(Nc2cc(C)nc3nnnn23)cc1,3.3,15.5,-12.1,8.2
SMILES,EphB4 ephrin blk,PostGolgi ctrl,PostGolgi yeast,Calb biofilm kill
CCC1CC(CSc2ncn[nH]2)OC1=O (stereo not drawn),-5.2,1.8,-1.6,2.0
CCn1nnnc1NCc1cccn1C,.,2.9,6.4,6.0
N#CCC(=O)N/N=C/c1ccc(Sc2nc3ccccc3s2)o1,1.9,16.1,-1.2,.
CN=C1SC(CC(=O)Nc2ccccc2F)C(=O)N1C (stereo not drawn),.,-1.8,-5.9,8.8
CCn1c(=O)cc(SCC(=O)N2CCN(c3ccccc3OC)CC2)c2ccccc21,2.9,2.4,-6.6,5.9
CCC(=O)c1ccc(OCC(=O)Nc2nn3cnnc3s2)cc1,-0.5,3.5,7.7,-2.6
COc1cc(Cl)c(C)cc1NC(=O)CSc1nnc(-c2ccccn2)n1Cc1ccco1,-6.9,40.1*,4.1,6.2
O=[N+]([O-])c1ccc2n[nH]nc2c1,-3.0,10.7,2.1,8.0
CCCc1cc(C(N)=O)c(NC(=O)c2cc(C)on2)s1,2.0,49.1*,8.8,1.1
COC(=O)C1=C(C)NC(=O)C1(NS(=O)(=O)c1ccc(NC(C)=O)cc1)C(F)(F)F (stereo not drawn),5.0,-7.8,1.0,-1.2
CCCCS(=O)(=O)C(=C1Nc2ccccc2N1)S(=O)(=O)CCCC,-5.5,30.0*,12.2,8.7
CCCc1cc(-c2[nH]ncc2-c2ccc3c(c2)OCCCO3)c(O)cc1OC,2.5,39.8*,15.2,0.3
CCOC(=O)c1ccc(N=c2sc(C(=O)OC)cc(=O)n2Cc2ccc3c(c2)OCO3)cc1,3.6,11.4,-9.3,11.9
COc1cc(C)c(S(=O)(=O)NCc2ccc3c(c2)OCO3)cc1C,0.8,9.7,6.4,27.2*
COC(=O)c1cc(OC)c(OC)cc1NC(=O)CC1CCCCC1,5.6,41.9*,1.9,2.1
O=C(Nc1cccn(Cc2c(Cl)cccc2Cl)c1=O)c1c(Cl)cccc1Cl,2.3,92.9*,5.6,.
Cc1cccc(Cc2c(C)nc3c(C(=O)NCc4ccco4)cnn3c2C)c1,1.6,33.2*,3.1,-0.8
Cc1ccc(NC2=C(N3CCOCC3)C(=O)c3ccccc3C2=O)cc1,6.6,3.4,-3.9,.
O=C(NCc1ccc2c(c1)OCO2)c1ccc2c(c1)C(=O)N(Cc1cccnc1)C2=O,-2.2,2.8,-1.9,1.1
O=[N+]([O-])c1cc(C(F)(F)F)ccc1N/N=C/c1cc2ccccc2nc1Cl,-8.3,12.5,44.1*,.
COCC(C)n1c(C)cc(C(=O)COC(=O)c2nc3nc(C)cc(C)n3n2)c1C (stereo not drawn),2.9,33.0*,8.1,0.3
COC(=O)CCS(=O)(=O)c1nc(-c2ccccc2)cc(C(F)(F)F)n1,-6.2,56.9*,-0.2,8.1
CC(=O)c1ccc(N2CCC(c3cc(-c4ccc(Cl)cc4Cl)n[nH]3)CC2)c([N+](=O)[O-])c1,1.5,4.3,15.2,.
CN(C(=O)/C(N=Nc1cccc(C(F)(F)F)c1)=C(\O)C(F)(F)F)c1ccccc1,1.0,37.6*,3.9,.
Oc1ccc2ccccc2c1C=Nc1cc(C(F)(F)F)ccc1N1CCCC1,-2.1,5.2,-2.9,.
SMILES,EphB4 ephrin blk,PostGolgi ctrl,PostGolgi yeast,Calb biofilm kill
Cc1ccc(NC2=C/C(=N\S(=O)(=O)c3cccs3)c3ccccc3C2=O)c(C)c1,5.1,.,.,2.4
O=C(Nc1cccc2ccccc12)c1nn(C23CC4CC(CC(C4)C2)C3)cc1[N+](=O)[O-],-4.8,84.7*,46.7*,.
O=C(CSc1nnc(COc2ccccc2)n1-c1ccccc1)c1cccs1,.,41.4*,-1.6,-2.8
C/C(=N/NS(=O)(=O)c1ccc(Br)cc1)c1ccc(NC(=O)c2ccc(C)o2)cc1,-10.1,40.7*,3.0,.
N#C/C(=C\c1ccc(Cl)cc1)c1nc2ncccc2[nH]1,1.1,47.7*,26.7,.
COc1cc(OC)cc(-c2nnc(SCC(=O)N3CCCC3)o2)c1,-2.6,35.1*,5.1,4.7
O=C(CSc1nnc(Cn2c(=O)sc3ccccc32)n1-c1ccccc1)Nc1nccs1,.,13.0,14.9,.
O=C(Cc1ccc(Cl)cc1)Nc1ccc(N2CCN(C(=O)c3ccco3)CC2)cc1,6.3,43.3*,-3.7,4.9

# Screening results (PubChem BioAssay)
